Assay [1] deals with N-terminal Xaa-Pro-Lys N-methyltransferase 1 (Homo sapiens) (UniProt Q9BV86). Nature of the assay: qHTS Assay for Inhibitors of N-terminal methyltransferase 1 (NTMT1): LOPAC validation of the NTMT1 SAHH-coupled ThioGlo3 Assay (AID 1347143).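 Also: SAH from peptide methylation measured as thiol fluorescence via SAHH coupling and ThioGlo3; nearly all actives have a fitted effect of over 70% in size.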 Also: potency is read from the fitted curve at half-maximal effect. Summed up:
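Inhibition of NTMT1 methylation of peptide SPKRIA is followed by converting SAH with SAHH and labelling the released thiol with ThioGlo3. Plates are read at 340/450nm before and 30 min after reagent addition, both at room temperature.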

For assay [2], the system named is Zika virus NS2B-NS3 protease (unlinked). Nature of the assay: Optimization of GU AMC qHTS for Zika virus inhibitors: Unlinked NS2B-NS3 protease assay (AID 1347151). Also: nearly all actives have a fitted effect of over 80% in size. Also: potency is read from the fitted curve at half-maximal effect. Summed up: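 Noncovalent complex of NS2B hydrophilic domain and NS3 protease domain, 25 nM final, in 10 mM Tris-HCl pH 8.0, 0.01% Tween 20. AMC fluorescence change over 15 min at room temperature was fitted to a 4-parameter Hill equation.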

Assay [3] is described as follows: qHTS of pediatric cancer cell lines to identify multiple opportunities for drug repurposing: Confirmatory screen for Rh41 cells (AID 1347123).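 Also: 48 h compound exposure; nearly all actives have a fitted effect of over 60% in size.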 Also: potency is read from the fitted curve at half-maximal effect. The procedure, abridged: (§1)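 Cells (500-1,000/well) rested 5 h, then received compounds for 48 h; metabolically active cells were measured by CellTiter-Glo luminescence. Final concentrations spanned up to 46 µM (MIPE, 11-point) or 0.59 nM-46 µM (NPC, 8-point) in primary screens, 11-point in follow-ups.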

Assay [4] can be described thus: qHTS of pediatric cancer cell lines to identify multiple opportunities for drug repurposing: Confirmatory screen for RD cells (AID 1347124).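 Also: cells exposed to compound for 48 h before viability readout; nearly all actives have a fitted effect of over 65% in size.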 Also: potency is read from the fitted curve at half-maximal effect. Summed up: as §1
Assay [5] is described as follows: qHTS of pediatric cancer cell lines to identify multiple opportunities for drug repurposing: Confirmatory screen for Rh18 cells (AID 1347125). Also: nearly all actives have a fitted effect of over 55% in size. Also: potency is read from the fitted curve at half-maximal effect. The procedure, abridged: as §1
In general terms: In qHTS, concentration-response curves come from the screen itself.

Assay [6] is described as follows: qHTS of pediatric cancer cell lines to identify multiple opportunities for drug repurposing: Confirmatory screen for Rh30 cells (AID 1347126). Also: nearly all actives have a fitted effect of over 55% in size. Also: potency is read from the fitted curve at half-maximal effect. Summed up:
as §1

The nature of assay [7]: qHTS of pediatric cancer cell lines to identify multiple opportunities for drug repurposing: Confirmatory screen for Saos-2 cells (AID 1347127). Also: nearly all actives have a fitted effect of over 60% in size. Also: potency is read from the fitted curve at half-maximal effect. Summed up: as §1
Assay [8] in a line: qHTS of pediatric cancer cell lines to identify multiple opportunities for drug repurposing: Confirmatory screen for OHS-50 cells (AID 1347128).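 Also: compound exposure lasted 48 h at 37 degrees C; nearly all actives have a fitted effect of over 55% in size.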 Also: potency is read from the fitted curve at half-maximal effect. The procedure, abridged:
as §1

The nature of assay [9]: qHTS of pediatric cancer cell lines to identify multiple opportunities for drug repurposing: Confirmatory screen for SK-N-SH cells (AID 1347129).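 Also: cells exposed to compound for 48 h before viability read; nearly all actives have a fitted effect of over 60% in size.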 Also: potency is read from the fitted curve at half-maximal effect. The procedure, abridged:
as §1

The target in assay [10] is Furin (Homo sapiens) (UniProt P09958). The assay is described as follows: Furin counterscreen qHTS for Zika virus inhibitors (AID 1347149).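 Also: purified recombinant full-length human furin enzyme at 5 nM; fluorescence gain from furin cutting a BOC-RVRR-AMC peptide substrate over 15 min; top concentration of the series differs between compounds; nearly all actives have a fitted effect of over 70% in size.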 Summed up: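 Fluorogenic cleavage of BOC-RVRR-AMC (2 microM final, Km ~15 µM) was monitored (ex 340, em 450 nm) at 37C after 15 min RT preincubation of 5 nM furin with compounds in HEPES pH 7.0 buffer with CaCl2 and Triton X-100. Percent inhibition was fitted to a 4-parameter Hill curve.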
Furin (Homo sapiens), sequence (P09958 whole entry, looked up): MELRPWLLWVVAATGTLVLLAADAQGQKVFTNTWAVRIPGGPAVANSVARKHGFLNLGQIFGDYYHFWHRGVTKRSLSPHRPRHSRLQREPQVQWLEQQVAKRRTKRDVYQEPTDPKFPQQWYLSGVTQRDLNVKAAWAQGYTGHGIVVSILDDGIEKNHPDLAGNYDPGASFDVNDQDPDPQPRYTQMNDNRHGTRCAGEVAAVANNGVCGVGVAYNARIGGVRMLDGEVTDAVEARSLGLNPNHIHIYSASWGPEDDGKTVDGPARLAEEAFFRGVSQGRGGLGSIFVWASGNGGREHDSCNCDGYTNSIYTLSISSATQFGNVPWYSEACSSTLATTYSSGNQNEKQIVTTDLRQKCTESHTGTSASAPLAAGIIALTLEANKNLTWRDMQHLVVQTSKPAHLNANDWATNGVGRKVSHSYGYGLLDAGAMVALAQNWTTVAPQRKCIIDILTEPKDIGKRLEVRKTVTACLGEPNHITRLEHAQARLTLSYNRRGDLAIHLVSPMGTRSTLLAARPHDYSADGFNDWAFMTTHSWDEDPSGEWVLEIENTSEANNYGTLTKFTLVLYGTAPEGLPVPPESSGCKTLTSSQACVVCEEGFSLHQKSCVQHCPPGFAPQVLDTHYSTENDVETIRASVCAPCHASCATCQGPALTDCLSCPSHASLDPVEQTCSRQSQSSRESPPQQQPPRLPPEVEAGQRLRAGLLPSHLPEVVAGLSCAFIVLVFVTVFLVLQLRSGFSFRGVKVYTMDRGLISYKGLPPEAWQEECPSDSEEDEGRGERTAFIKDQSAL
On the technique in general: A counterscreen serves to expose hits that act by an unwanted route or on another target.

Assay [11] has as its system Zika virus NS2B-NS3 protease. The assay is described as follows: Primary screen GU AMC qHTS for Zika virus inhibitors (AID 1347154). Also: nearly all actives have a fitted effect of over 70% in size. Summed up: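 Fluorogenic AMC-substrate cleavage by noncovalent NS2B-NS3 protease complex (25 nM, pH 8.0 Tris buffer with Tween 20) followed for 15 minutes at room temperature (~20% conversion). Percent inhibition from ex340/em450 signal change, fitted by 4-parameter Hill equation.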

Assay [12] deals with Zika virus NS2B-NS3 protease (linked). The assay is described as follows: 384 well plate NINDS AMC confirmatory qHTS for Zika virus inhibitors (AID 1347163). Also: potency is read from the fitted curve at half-maximal effect; nearly all actives have a fitted effect of over 50% in size. Summed up:
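Linked NS2B-NS3 protease (final 5 nM, 30 nM or 60 nM) was preincubated with compounds (final up to 1 mM) for ~15 minutes. Ac-VKTGKR-AMC substrate (final 30 microM) then reacted for 25 minutes at room temperature in the dark. Fluorescence (ex 355/em 460 nm) was normalized to no-enzyme and no-inhibitor controls.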

For assay [13], the system named is Zika virus NS2B-NS3 protease (linked construct). The assay is described as follows: 384 well plate NINDS Rhodamine confirmatory qHTS for Zika virus inhibitors (AID 1347164).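 Also: fluorescence from protease cleavage of Ac-LKRR-rhodamine 110 substrate; potency is read from the fitted curve at half-maximal effect; nearly all actives have a fitted effect of over 65% in size.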 Summed up:
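Linked protease at a final 5 nM, 30 nM or 60 nM was preincubated ~15 min with compounds, then given 10 microM Ac-LKRR-Rhodamine 110. Fluorescence (ex 485/em 538 nm) after 25 min in the dark at room temperature.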

Assay [14] has the same test system. The assay is described as follows: Primary screen NINDS Rhodamine qHTS for Zika virus inhibitors (AID 1347160). Also: nearly all actives have a fitted effect of over 55% in size. Conditions: outcome: dose series up to 57.1 µM unless noted. The procedure, abridged: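 In 10 mM Tris-HCl pH 8.0 containing 0.01% Tween 20, linked NS2B-NS3 protease (25 nM final) is exposed to test compounds for 15 min. Cleavage of 1.5 microM Rhodamine110 substrate is tracked by fluorescence over 15 min.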

Inconclusive results are not listed. Activity calls are given as the source filed them. Calls follow the shape of the dose curve; as a rule, active = well fitted curve in the direction sought with a large enough effect; inconclusive = small, poorly fitted or top-dose-only effect, or another doubt; inactive = no such curve, though single readings can be large; an effect the other way counts as inactive or inconclusive.

Results on twelve compounds are retold here after PubChem BioAssay (NCATS).

N-terminal Xaa-Pro-Lys N-methyltransferase 1 (Homo sapiens), sequence (Q9BV86 whole entry, looked up): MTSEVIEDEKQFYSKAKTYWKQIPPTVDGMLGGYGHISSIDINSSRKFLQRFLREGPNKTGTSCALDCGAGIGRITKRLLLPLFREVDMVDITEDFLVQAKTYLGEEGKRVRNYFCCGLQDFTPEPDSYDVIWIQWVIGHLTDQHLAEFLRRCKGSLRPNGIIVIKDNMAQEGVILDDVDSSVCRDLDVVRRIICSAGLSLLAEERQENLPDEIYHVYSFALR

Take `OCCN(CCO)c1nc(N2CCCCC2)c2nc(N(CCO)CCO)nc(N3CCCCC3)c2n1`: the values for the Potency in assay [1] and in assay [2] were 79.4 µM (active) and 26.7 µM (active), respectively.
As to `O=C(Nc1ccc([N+](=O)[O-])cc1Cl)c1cc(Cl)ccc1O`, the Potency in [3] was 1.15 µM (active); in [4], 4.56 µM (active); in assay [5] it was 3.62 µM (active); in assay [6], 2.29 µM (active); in assay [7] it was 2.29 µM (active); in assay [8], 1.62 µM (active). Moreover, the Potency in assay [9] is 3.23 µM (active); in assay [12], 20 µM (active); in [13], 7.94 µM (active). Besides, the Potency entry in assay [10], in assay [2] and in assay [11] was “inactive” in each case.
Turning to `CN(C)C(=O)C(CCN1CCC(O)(c2ccc(Cl)cc2)CC1)(c1ccccc1)c1ccccc1`, the Potency entry in [1], in [2] and in assay [11] was “inactive” in each case.
With `CS(=O)(=O)CCNCc1ccc(-c2ccc3ncnc(Nc4ccc(OCc5cccc(F)c5)c(Cl)c4)c3c2)o1`, the Potency in assay [3] is 8.27 µM (active); in assay [5], 14.7 µM (active); in assay [6] it was 14.7 µM (active); in assay [9], 23.5 µM (active). Moreover, the Potency entry in [4] is “inactive”. Moreover, the result in assay [14] was inactive.
Turning to `CC#C[C@]1(O)CC[C@H]2[C@@H]3CCC4=CC(=O)CCC4=C3[C@@H](c3ccc(N(C)C)cc3)C[C@@]21C`, the Potency in assay [3] is 23.3 µM (active). In addition, the Potency entry in assay [4], in assay [2] and in assay [11] was “inactive” in each case.
With `CC(C)Cc1ccc(C(C)C(=O)O)cc1` (configuration not stated), the Potency in assay [3] is 4.65 µM (active); in assay [4] it was 1.31 µM (active). Also, the Potency result in [5], in [6], in assay [8], in [9], in assay [1] and in [2] was “inactive” throughout. The Potency result in [11] is “inactive”.
Consider `CC(C(=O)O)c1cccc(C(=O)c2ccccc2)c1` (configuration not stated), for which the Potency entry in [1], in assay [2] and in [11] was “inactive” in each case.
Regarding `CCC1(c2ccccc2)C(=O)NCNC1=O`, the Potency result in assay [3], in [4], in [5], in [6], in assay [7] and in assay [8] was “inactive” each time. The Potency result in assay [9], in assay [2] and in assay [11] was “inactive” each time.
On to `Clc1ccc2nsnc2c1NC1=NCCN1`, for which the Potency entry in assay [3], in [5], in assay [9], in [2] and in assay [11] was “inactive” throughout. Besides, the Potency in assay [6] was 7.37 µM (active); in [7], 20.8 µM (active).
For the compound `CCCCc1oc2ccccc2c1C(=O)c1cc(I)c(OCCN(CC)CC)c(I)c1`, the Potency in assay [3] is 17.8 µM (active); in assay [5], 50.1 µM (active); in assay [6], 56.2 µM (active); in assay [7], 44.7 µM (active); in assay [8], 44.7 µM (active); in [9], 56.2 µM (active). Besides, the Potency entry in assay [11] is “inactive”.
On to `Nc1nnc(-c2cccc(Cl)c2Cl)c(N)n1`, for which the Potency result in assay [1], in assay [2] and in assay [11] was “inactive” in each case.
Take `COC(=O)Nc1nc2ccc(C(=O)c3cccs3)cc2[nH]1`: the Potency is 0.233 µM (active) in assay [4], 0.131 µM (active) in assay [7] and 0.208 µM (active) in assay [8]. For the same compound, the Potency result in assay [5], in assay [6], in assay [2] and in [11] was “inactive” throughout.
